D1 agonist: human D1 receptor agonism; P21728; 360,000 tested, 1% active; HEK293 T-REx D1 cells, calcium flux, agonist mode; AID 504660; activation, % at 2 µM; also: 0% is about no effect
Target sequence (P21728 whole entry, looked up): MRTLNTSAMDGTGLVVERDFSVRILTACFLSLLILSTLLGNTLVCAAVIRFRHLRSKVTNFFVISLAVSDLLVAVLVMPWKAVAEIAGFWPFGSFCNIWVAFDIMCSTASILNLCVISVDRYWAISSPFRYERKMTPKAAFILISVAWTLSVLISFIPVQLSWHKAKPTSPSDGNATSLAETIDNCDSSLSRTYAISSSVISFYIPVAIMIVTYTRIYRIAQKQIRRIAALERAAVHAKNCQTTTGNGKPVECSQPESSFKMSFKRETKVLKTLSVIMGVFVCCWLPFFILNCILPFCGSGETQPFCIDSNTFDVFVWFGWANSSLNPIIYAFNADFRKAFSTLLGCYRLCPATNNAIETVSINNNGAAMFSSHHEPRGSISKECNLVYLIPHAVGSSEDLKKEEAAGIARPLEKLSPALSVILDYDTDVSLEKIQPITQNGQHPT
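Inducible HEK293 T-REx D1 cells, force-coupled to calcium signalling, were plated at 4000 cells/well with tetracycline and held overnight at 30 C. After no-wash calcium dye loading, compound-evoked calcium rise over 180 s flagged agonists.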
D1 potentiator: enhances dopamine response at the human D1 receptor; potentiation, % at 10 µM; P21728; 360,000 tested, 0.036% active; HEK293 TREx D1 cells, calcium flux, dopamine EC20 potentiation; in the data active = potentiation above about 30%; also: 0% is about no effect
TRHR enhancer: allosterically enhances the human TRH receptor | TRHR cells, fluo-8 calcium fluorescence, EC20 TRH enhancement | enhancement, % at 2 µM | 360,000 tested, 0.66% active | AID 493056; in the data active = enhancement above about 30%; also: 0% is about no effect
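Enhancer read-out: after compound pinning and an initial kinetic agonist-mode read, an EC20 of TRH (10 nM final) was injected and fluo-8 calcium signal (Ex 480/Em 530) followed at 1 s/cycle for 100 cycles in TRHR-expressing cells.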
TRHR ag: activates the human TRH receptor. TRHR cells, calcium flux fluo-8, FDSS agonist mode. activation, % at 2 µM. AID 493084. 360,000 tested, 0.18% active. P34981; also: 0% is about no effect
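Steps: seed TRHR cells overnight; add fluo-8 no-wash Ca dye, RT 30 min–1.5 h; record 10 s baseline; pin-transfer compounds; monitor fluorescence 1 cycle/s for the agonist window. Calcium increases flag candidate agonists.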
D1 antag: human D1 dopamine receptor antagonism; HEK293 TREx D1 cells, calcium flux, dopamine EC80; active compounds read low; activity change, negative = inhibition, % at 10 µM; 360,000 tested, 3.2% active; P21728; AID 504652; in the data active = activity change below about -30%; also: % is scaled to controls: 0 for no effect and ±100 for the full control effect
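After overnight tetracycline induction at 30 C, force-coupled D1 HEK293 cells took up a no-wash calcium dye at room temperature. Compounds were added and monitored 180 s, and the response to EC80 dopamine was then recorded.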
* = called active by the depositor; / = no result given; ! = not active in a repeat. An excerpt weighted towards active compounds, which were near 4.7% of everything screened. Rule as the data show it, unless noted: active = activation above about 30%; inactive = the rest.

SMILES	D1 agonist	D1 potentiator	TRHR enhancer	TRHR ag	D1 antag
Cc1ccc(/C=C2/NC(=O)N(Cc3ccccc3)C2=O)s1	29	-1	-2	-3	-40*
Nc1ccc(-c2c3ccc(=O)cc-3oc3cc(O)ccc23)cc1C(=O)O	245*	1	22	152*	-1
COc1ccc(CCNCC(O)COc2ccc(Cl)cc2)cc1OC (configuration not stated)	17	-7	4	5	11
CC1CCN(c2ccc(S(=O)(=O)N3CCC(C)CC3)cc2N)CC1	7	0	-3	0	4
COc1ccc(CNc2nc(-c3ccco3)nn2C(=O)c2ccccc2C)cc1	4	-2	3	1	-36*
CC(/C=C/c1ccccc1)=N\NC(=O)c1cc(C)nc2ccccc12	2	-8	6	-1	-36*
COc1ccccc1CNC(=O)/C=C/c1cc2c(cc1Br)OCO2	8	-1	0	0	-30*
CCOc1ccc(CC(=O)Nc2cccc(-c3nc4cccnc4s3)c2C)cc1	4	1	-1	0	-24
COc1ccc(CCN2CCCC(CN(C)Cc3cc(Cl)c(O)c(OC)c3)C2)cc1 (configuration not stated)	1	-3	2	0	-4
N[C@@H](CO)c1nnc([C@H](CC(=O)O)NC(=O)C2CCNCC2)o1	-5	1	2	0	-1
O=C(Cn1nc(-c2ccc(Cl)cc2)ccc1=O)N1CCN(c2ccccc2)CC1	0	10	32*	1	5
Cc1ccc2nc(NC(=O)CN3C(=O)NC4(CCCC4)C3=O)sc2c1	3	-2	13	0	-11
COc1cc(OC)c(NC(=O)c2cc(C(C)=O)n3ccccc23)cc1Cl	2	-2	1	0	-22
CSc1nsc2nc(=O)c(/C=C3\C(C)=Nc4ccccc43)c(N)n12	0	-2	-2	1	-9
O=C(NCC(c1ccco1)N1CCCCC1)c1ccc(OCc2ccccc2)cc1 (configuration not stated)	4	-5	3	-1	-27
CC(c1ccccc1)C(CC(=O)O)C(=O)NC1CCCCC1 (configuration not stated)	1	-4	-3	-1	-31*
COc1ccc(NCC(=O)N2CCCC2)cc1Cl	2	0	3	0	-30*
O=C(NNC(=O)c1ccccc1C(=O)O)c1ccc(-c2ccccc2)cc1	1	-4	7	0	-29
O=C(Nc1ccc2snnc2c1)N1CCSCC1	14	-5	-1	1	-2
COc1ccc(C(=O)N=C2SC3CS(=O)(=O)CC3N2Cc2ccc(OC)c(OC)c2)cc1 (configuration not stated)	7	2	-2	1	-10
Cc1cc(C)c2nc(N(Cc3cccnc3)C(=O)c3ccc(S(=O)(=O)N(C)C)cc3)sc2c1	-1	4	-5	0	/
CC(C)c1ccc(OCC(=O)Nc2ccc(S(=O)(=O)Nc3ncccn3)cc2)cc1	2	-2	1	0	4
Cn1cnnc1SCC(=O)c1c(N)n(Cc2ccccc2)c(=O)n(C)c1=O	0	-7	-7	0	-60*
COc1ccc(C(OCC(O)CNCCc2ccccc2)c2ccc(OC)cc2)cc1 (configuration not stated)	96*	-10	9	5	-30*
CCOc1ccccc1NC(=O)CN1c2ccccc2S(=O)(=O)c2ccccc21	15	-3	10	0	2
SMILES	D1 agonist	D1 potentiator	TRHR enhancer	TRHR ag	D1 antag
CCOc1cc(CNC(=O)CCCn2c(=O)c3cccn3c3cccnc32)cc(OCC)c1OCC	0	-5	-3	1	-33*!
CN(C)/C=N/C(=S)Nc1ccc(Cl)cc1Cl	2	-3	0	0	-6
Cc1nc2ccn(Cc3ccco3)c(=O)c2cc1C(=O)NCc1ccc(F)cc1	1	-4	2	-1	-13
Cc1ccccc1OCC(=O)OCC(=O)c1ccc[nH]1	2	-6	-4	-2	-32*
O=C1CCC/C1=C/Nc1ccc(Cl)cc1	-2	3	-3	0	14
CCn1cc(C(=O)O)c(=O)c2cc(F)c(N3CCNCC3)cc21	-1	-5	6	-1	-48*
COc1cc(/C=C/C(=O)c2ccc([N+](=O)[O-])o2)ccc1O	0	3	0	0	1
Cc1ccc(C(C)C)c(OC/C(O)=C(\C#N)c2nc3ccccc3[nH]2)c1	2	-4	1	0	-32*
CCn1cc(C(=O)N2CCN(c3cccc(Cl)c3)CC2)c(=O)c2cc(S(=O)(=O)N3CCOCC3)ccc21	-1	-1	0	0	5
Cc1ccccc1-c1noc(-c2ccccc2OCC(=O)Nc2ccccc2[N+](=O)[O-])n1	-1	0	-5	0	-63*
Cc1ccc(F)cc1NCC(=O)Nc1ccc(Br)cc1	1	-3	0	0	4
CCc1ccccc1NC(=O)Cn1cc2c(n1)CCC(C)C2 (configuration not stated)	-2	0	-3	0	3
O=[N+]([O-])c1ccc(N(c2ccccc2)c2ccccc2)cc1	42*	1	-1	0	21
COc1ccc(CNC(=O)CN(C)Cc2ccccc2F)cc1OC	2	0	4	0	-36*
COc1ccc(CCNC(=O)C2CCC(=O)N2CCc2ccccc2)cc1OC (configuration not stated)	2	-6	8	3	-32*
CCN(CC)CCn1c(=O)n(-c2ccc(Cl)cc2)c(=O)c2c3c(sc21)CN(C)CC3	8	-6	1	5	-2
COc1ccc(NC(=O)Nc2ccc(C(C)C)cc2)cc1	0	-9	-15	0	-37*
CCCOC(=O)c1ccc(NC(=O)c2cc(=O)[nH]c3ccccc23)cc1	5	-2	5	1	-33*
CCOc1ccc(/C=N/NC(=O)Cc2csc(Nc3cccc(C(F)(F)F)c3)n2)c(OCC)c1	0	-5	2	1	-32*
O=C(Cn1c(SCC(=O)Nc2ccc(F)cc2)nc2ccccc21)NCc1ccc(Cl)cc1	13	0	13	0	5
COc1ccc(CNC[C@@H](CCCCN(C)Cc2ccc(OC)cc2)N2C[C@H](c3ccccc3)N(CCc3ccc(Cl)c(Cl)c3)C(=O)C2=O)cc1	39*	0	7	0	126
CCC(C(=O)NC(C)c1ccccc1)C(=O)NC(C)c1ccccc1 (configuration not stated)	5	-4	-18	-1	-8
Cn1c(=O)n(C)c2cc(N3CCOCC3)c(NC(=O)c3ccccc3Br)cc21	-1	-2	3	-1	-43*
CCOc1ccc(NS(=O)(=O)c2ccc3c(c2)NC(=O)CCS3)cc1	16	-7	2	2	-14
N[C@@H](CO)c1nnc([C@H](CCC(=O)O)NC(=O)C2CCNCC2)o1	0	-6	0	0	-38*

Screens as filed in PubChem.
